Reference: PubChem BioAssay AID430 (Sanford-Burnham Center for Chemical Genomics, 2006)
Values joined by “and” are separate entries in the source; they are usually repeats but may differ in a detail not shown here. Equal entries are not always repeated. The whole screen tested about 63,000 compounds, of which about 1,100 (1.7%) were called active. The sample holds actives, similar compounds and a random draw of the others, so the mix is not that of the screen. Rule as the data show it: active = cytotoxicity above about 50%; inactive = the rest. Measured potencies and affinities stand elsewhere. More than one record can exist for a structure, and the calls need not agree.

Experiment: HPDE-C7 pancreatic duct cell viability loss – fluorescence, HTS (AID 430);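 also: cells exposed to compound for 48 hours before viability readout; 0% = vehicle and 100% = reference cytotoxic drug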
Conditions: HPDE-C7 pancreatic duct cells viability, at 10 µM, stronger effect = higher value

Compound | cytotoxicity
Cc1ccc2c(c1)[nH]c1c(N3CCN(Cc4ccc5c(c4)OCO5)CC3)ncnc12 | -17.1% (inactive)
COc1ccc(N(C)S(=O)(=O)c2cccc3cccnc23)c(OC)c1 | 51.4% (active)
COc1ccc(C2CC(c3c(O)cc(C)oc3=O)=NCCS2)c(OC)c1 (stereo not given) | 71.1% (active)
O=C(O)CCCNc1cc(N2CCC3(CC2)OCCO3)c2noc3c2c1C(=O)c1ccccc1-3 | 34.7% (inactive)
CN(C)c1ccc(-c2nn3c(-c4ccncc4)nnc3s2)cc1 | -9.1% (inactive)
Nc1ccc(-c2nc3ccccc3[nH]2)cc1 | -5.6% (inactive)
CC(C)Oc1ccc(NC(=O)Oc2ccccc2)cc1 | 4.8% (inactive)
CCn1c2ccccc2c2cc(CN3CCN(C(=O)c4ccco4)CC3)ccc21 | -25.2% (inactive)
CCn1[nH]c(=O)c(=Nc2c(C)n(C)n(-c3ccccc3)c2=O)cc1-c1ccc(Cl)cc1 | -9.8% (inactive)
Cc1nc(SCC(=O)NCc2ccco2)c2c3c(sc2n1)CCCC3 | -4.3% (inactive)
Clc1ccc2oc(-c3ccccc3)nc2c1 | -4.4% (inactive)
CCNC(=O)C1CC(=O)N(c2ccc(Br)cc2)C1 (stereo not given) | -12.4% (inactive)
CC(=O)N1CCN(C(=O)COc2ccc(Br)cc2)CC1 | 4.1% (inactive)
O=C(NCCN1CCOCC1)c1ccc(-c2ccccc2)cc1 | 2.5% (inactive)
c1ccc2[nH]c(CSc3nnc(-c4ccncc4)o3)nc2c1 | 3.2% (inactive)
N#CCCn1cc(C(CC(=O)c2ccc(Br)cc2)C(=O)O)c2ccccc21 (stereo not given) | -21.4% (inactive)
CCCc1nc(NCc2ccco2)c(C#N)c2c1COC(C)(C)C2 | -13.3% (inactive)
Cc1ccc2nc3c(cc2c1)CN(Cc1ccco1)C(=NCC1CCCO1)S3 (stereo not given) | -19.9% (inactive)
N=c1c2c(-c3ccccc3)c(-c3ccccc3)n(Cc3ccco3)c2ncn1CCN1CCOCC1 | 29.6% (inactive)
CCOC(=O)c1c(C)[nH]c(C(=O)Cn2c(=O)c3c(ncn3CC)n(Cc3ccccc3)c2=O)c1C | 4.9% (inactive)
CCN(CC)CCNc1nc(-c2ccco2)c2c(c1C#N)CC(C)(C)OC2 | -14.1% (inactive)
CCOC(=O)C1=C(CSc2nc(C)cc(C)c2C#N)OC(N)=C(C#N)C1c1cccs1 (stereo not given) | -28.5% (inactive)

Compound | cytotoxicity
Clc1ccc(OCCn2ccnc2)c(Cl)c1 | -13.9% (inactive)
COc1cc(C(=O)NCCc2ccc(S(N)(=O)=O)cc2)cc(OC)c1OC | 3.4% (inactive)
COc1ccc(-c2nnnn2CCc2ccccc2)cc1 | -7.2% (inactive)
Cc1cc(C)c2c(CN3CCN(C)CC3)cc(=O)oc2c1 | -8.5% (inactive)
CC(=O)C(C)Oc1ccc2c3c(c(=O)oc2c1)CCCCC3 (stereo not given) | -15.5% (inactive)
CCOC(=O)C(Cc1c[nH]c2ccccc12)NC(=O)CNC(C)=O (stereo not given) | 2.5% (inactive)
Clc1ccc(-n2ncc3c(NCc4ccco4)ncnc32)cc1 | 17.4% (inactive)
Cc1cccc(N2CCN(C(=O)C3CCCN(S(=O)(=O)c4c(C)noc4C)C3)CC2)c1C (stereo not given) | -2% (inactive)
Cc1ccc(S(=O)(=O)NCC(=O)N2CCCCC2)cc1 | -15.4% (inactive)
CCOC(=O)c1c(C)[nH]c(C(=O)OC/C(O)=C(\C#N)c2nc3ccccc3[nH]2)c1C | 89.8% (active)
C=C1[C@@H](C)C2[C@H](Cc3ccccc3)NC(=O)[C@]23OC(=O)CC[C@H](O)CCC[C@H](C)C/C=C/[C@H]3[C@@H]1O (stereo not given in full) | 67.8% (active)
O=C(Nc1ccccc1C(F)(F)F)N1CCN(c2ccc3nnc(-c4ccc(F)cc4)n3n2)CC1 | 13.1% (inactive)
N#Cc1nc(-c2ccc(OCc3ccccc3)cc2)oc1N1CCOCC1 | 14.5% (inactive)
CC(C)Cn1c(N)c(C(=O)NCc2cccs2)c2nc3ccccc3nc21 | 63.9% (active)
O=C(Nc1nnc(-c2cccs2)o1)c1cccc(C(F)(F)F)c1 | 78.7% (active)
CCn1c(=O)n(CC(=O)Nc2cccc(OC)c2)c(=O)c2ccccc21 | -12.1% (inactive)
CC(C)OC(=O)CSc1nnc(-c2cnccn2)n1-c1ccc(Cl)cc1 | 9.2% (inactive)
CC(C)Sc1nc2c(cnn2-c2ccccc2)c(=O)[nH]1 | -15.9% (inactive)
CCN(CC)CCNC(=O)c1ccc2c(c1)ncn2C1CCCCC1 | 0.5% (inactive)
O/N=C(\Cc1cscn1)c1ccc(O)cc1O | -6.8% (inactive)
COc1ccc(-c2cc3ccccc3n2CC(O)CN2CCN(CCO)CC2)cc1 (stereo not given) | 52.6% (active)
CCC(=O)Nc1nnc(-c2ccco2)o1 | -23.7% (inactive)

Compound | cytotoxicity
CCOC(=O)N1CCN(c2c(-c3ccccc3)c3cc(Cl)ccc3[nH]c2=O)CC1 | 7.4% (inactive)
COCCOC(=O)C1=C(C)NC(=O)NC1c1ccc(OC(=O)c2ccco2)c(OC)c1 (stereo not given) | -1.8% (inactive)
O=C(OCC#CCSc1nc2ccccc2s1)c1ccco1 | -5.2% (inactive)
O=C(NCCC1=CCCCC1)C1CCCN(S(=O)(=O)c2cnc[nH]2)C1 (stereo not given) | -2.1% (inactive)
Nc1nc(Cl)nc2c1ncn2[C@H]1C[C@H](O)[C@@H](CO)O1 | 7.4% (inactive) and 95.9% (active)
Nc1ccc(-c2nc3ccc(-c4nc5ccccc5o4)cc3[nH]2)cc1 | 76.2% (active)
COc1ccc2nc(NCc3ccccc3)[nH]c2c1 | 39.1% (inactive)
CC1CC(C)CN(C(=O)C(NS(=O)(=O)c2ccc3c(c2)oc(=O)n3C)C(C)C)C1 (stereo not given) | 9.9% (inactive)
COC(=O)c1ccc2c(c1)N(Cc1nc(-c3cccc(C)c3)oc1C)C(=O)C1CCCN21 (stereo not given) | 55.8% (active)
COc1nc(Oc2ccc(C(=O)OCC(N)=O)cc2)nc(N(C)C)n1 | 3.8% (inactive)
OC1(Cc2ccn[nH]2)CCCCC1 | 17.9% (inactive)
CN(C(=O)c1cccc(C#N)c1)c1nnc(-c2ccccn2)s1 | -2% (inactive)
C=COC(=O)CSc1nc(-c2cccs2)ccc1C#N | 26.7% (inactive)
Fc1ccc(Br)cc1C1C=C(c2ccc(Br)s2)Nc2ncnn21 (stereo not given) | 55% (active)
CC(=O)Nc1ccc(NC(=O)c2c(C)nc3ccccn23)cc1 | 6.8% (inactive)
CCCN(C#N)c1nc(NCC)nc(NC(C)C)n1 | -11.1% (inactive)
COc1cc(-c2nnc3n2N=C(c2ccccc2)CS3)cc(OC)c1OC | 57.4% (active)
CCCSc1nc2c(cnn2-c2ccc(F)cc2)c(=O)[nH]1 | -9.3% (inactive)
CN(C)c1ccc(CN2CCCC(O)C2)cc1 (stereo not given) | 0.6% (inactive)
CSC1=C(C#N)C(c2ccc(C)s2)CC(=O)N1 (stereo not given) | -8.2% (inactive)
O=C(COc1ccccc1)N1CCN(C(=O)c2cccc(F)c2)CC1 | -40.5% (inactive)
